PfM18AAP inh: PfM18AAP enzyme inhibition; recombinant PfM18AAP, H-Glu-NHMec fluorogenic cleavage; inhibition, % at 7.35 µM; hit rate 1.2% among 290,000;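 active = inhibition above the campaign mean inhibition over all tested compounds plus 3 SD, cut at about 28% in these data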;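 also: 0% = plate median of test compound wells and 100% = 2 mM ZnCl2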
MBD2 inh: blocks human MBD2 binding to methylated DNA; TR-FRET, MBD2 binding to methylated oligonucleotide; Q9UBB5; AID 686964; inhibition, % at 4.4 µM; hit rate 0.31% among 370,000; in the data active = inhibition above about 13%
PRMT1 inh: inhibitors of human PRMT1; recombinant PRMT1, activity-based probe fluorescence polarization; inhibition, % at 2.79 µM; hit rate 1.3% among 370,000;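 active = inhibition above about 21% made by adding two undisclosed values, limit read from the data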
Target sequence (Q99873 whole entry, looked up): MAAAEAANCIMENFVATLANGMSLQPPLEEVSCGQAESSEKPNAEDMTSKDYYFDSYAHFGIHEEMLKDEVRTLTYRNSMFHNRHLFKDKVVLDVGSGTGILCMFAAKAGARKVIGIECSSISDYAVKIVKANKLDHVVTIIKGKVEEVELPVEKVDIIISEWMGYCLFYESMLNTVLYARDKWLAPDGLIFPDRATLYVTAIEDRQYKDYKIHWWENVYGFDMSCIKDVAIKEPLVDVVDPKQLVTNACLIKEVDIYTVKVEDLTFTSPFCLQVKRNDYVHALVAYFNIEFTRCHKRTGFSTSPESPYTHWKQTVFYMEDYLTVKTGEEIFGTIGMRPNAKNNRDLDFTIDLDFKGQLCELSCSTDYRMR
UHRF1 MBD2 ctr: UHRF1 methyl-DNA binding inhibition | inhibition, % at 4.4 µM | AID 687016 | UHRF1 binding to methylated oligo, TR-FRET | hit rate 0.75% among 370,000 | Q96T88; in the data active = inhibition above about 21%;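 also: UHRF1 SRA domain binding a hemimethylated CpG hairpin DNA probe; 0% = median of test compound wells and 100% = reference inhibitor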
PfGluPho inh: PfG6PD (Plasmodium falciparum) enzyme inhibition | AID 504690 | hit rate 0.78% among 350,000 | inhibition, % at 20 µM | PfGluPho enzyme, NADPH resazurin-diaphorase fluorescence;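 active = inhibition reaching at least a set limit at 20 µM in the primary screen, cut at about 59% in these data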;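 also: 0% = DMSO wells with substrate and 100% = DMSO wells lacking glucose-6-phosphate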
Active calls of the source: *; nt = not tested or not shown. The list is not random: actives were taken first. Their share in the collection is about 3.3%.

SMILES | PfM18AAP inh | MBD2 inh | PRMT1 inh | UHRF1 MBD2 ctr | PfGluPho inh
Nn1c(SCC(=O)Nc2ccccc2-c2ccccc2)nnc1-c1cc(-c2ccccc2)n[nH]1 | nt | -1 | 9 | 2 | nt
CC(C)(C)N(NS(=O)(=O)c1ccc(F)cc1)c1ccccc1 | 4 | -7 | 22* | -2 | 43
O=c1[nH]c2cc3c(cc2cc1C(c1nnnn1C1CCCCC1)N1CCSCC1)OCCO3 (stereo not drawn) | 7 | 2 | 22* | -4 | 10
Cc1ccc(-c2nc3ccc(C)cn3c2Cc2ccsc2)cc1 | nt | 5 | -2 | 13 | nt
CCOCCCNC(=O)c1ccc2c(c1)N(Cc1ccccc1)C(=O)CS2=O (stereo not drawn) | 28* | 1 | 16 | 0 | 10
CCCC(=O)OC[C@H]1CN(C2CCCC2)S(=O)(=O)c2c(Oc3ccccc3)cccc2O1 | nt | -3 | 2 | 3 | nt
C=CCN1C(=O)[C@@H](CC(=O)N2CCC(c3ccccc3)CC2)[C@]2(C(=O)OCC)CCCCC/C=C/12 | nt | 1 | -4 | 1 | nt
Cc1cccc2nc(-c3ccccc3)c(-c3ccc(CN4CCC(n5cc(-c6ccccc6)[nH]c5=O)CC4)cc3)nc12 | nt | 1 | 8 | -2 | nt
O=C(CCc1nnc2ccc(N3CCCCC3)nn12)NCc1ccco1 | 7 | 3 | 0 | 25* | 9
O=S(=O)(c1cccc2nsnc12)N1CCN(Cc2ccccc2)CC1 | -7 | 0 | -2 | -1 | 10
CC(=O)Nc1ccc(NC(=O)C(C)OC(=O)CNS(=O)(=O)c2cccc(Cl)c2)cc1 (stereo not drawn) | 0 | 0 | 4 | 52* | -15
OC(c1ccccc1)(c1ccccc1)C1CCN(CCCOc2ccc(-c3ccncc3)cc2)CC1 | nt | 10 | 1 | 1 | nt
Cc1c(C(=O)N2CCCCC2)c(S(=O)(=O)N2CCN(c3ccccc3F)CC2)c(C)n1C | -2 | 3 | -4 | -2 | -2
CCN1/C(=C/c2ccc3cc(C)ccc3[n+]2C)Sc2ccc3sccc3c21 | 19 | 5 | -1 | 41* | 65*
Cn1c(SCC(=O)c2ccc3c(c2)OCO3)nnc1C1COc2ccccc2O1 (stereo not drawn) | 10 | 1 | 22* | 3 | 31
Cc1nc(NC(=O)c2ccccc2)sc1-c1csc(Nc2ccc(Cl)cc2)n1 | 2 | nt | nt | nt | nt
Cc1ccc(CN[C@@H]2CC[C@@]34CCCN3C(=O)CCC[C@H]4C2)o1 | nt | 1 | 0 | 0 | nt
O=C1[C@@H](Oc2ccccc2)[C@@H](c2ccncc2)N1c1ccccc1 | nt | 5 | -2 | 1 | 23
Oc1ccc(CNc2ccc(C(F)(F)F)cc2F)c2cccnc12 | nt | 1 | 10 | -7 | nt
O=C(CCC(=O)N1CCOc2ccccc21)N1CCOCC1 | 1 | 3 | -1 | -1 | -11
CCCCNc1nc(Cl)nc(Nc2ccc(C)cc2)n1 | nt | 7 | 1 | 21* | -1
O=C(c1cccc(NS(=O)(=O)c2cccc(F)c2)c1)N1CCCC1 | -3 | 4 | 1 | 21* | 7
Cc1cc(Nc2cccc(Br)c2)cc(=O)n1-c1cccc(Br)c1 | nt | 0 | 0 | 2 | nt
COc1ccccc1NC(=O)COC(=O)c1cc([N+](=O)[O-])ccc1N1CCCC1 | nt | -2 | -1 | 35* | 23
O=C(CCN1C(=O)C2C3C=CC(C3)C2C1=O)NCc1cccnc1 (stereo not drawn) | 8 | 7 | 0 | 22* | -22
SMILES | PfM18AAP inh | MBD2 inh | PRMT1 inh | UHRF1 MBD2 ctr | PfGluPho inh
Cc1ccc(-c2cc[n+](Cc3ccccc3)cc2)cc1 | -6 | -3 | -2 | 5 | 0
C=CCCC1CN(Cc2ccc(OC)cc2)S(=O)(=O)c2c(NCc3cc(OC)c(OC)c(OC)c3)cccc2O1 (stereo not drawn) | nt | 5 | -3 | 17 | nt
COc1ccc(NS(=O)(=O)c2cccc(C(=O)NCC3(N4CCCCC4)CCCCC3)c2)cc1 | nt | 3 | -3 | 25* | -6
O=C(CSc1cccs1)Nc1cccc2ccccc12 | -2 | 0 | -2 | -3 | 3
COc1cc(C(=O)O)ccc1OC(C)=O | -4 | 1 | -1 | 0 | -6
O=C(Nc1ccc(F)cc1)C1=CC(=O)N2CCN=C2S1 | 29* | nt | nt | nt | nt
O=C(COC(=O)c1ccc[nH]c1=O)NC1CCCCCC1 | 6 | 0 | 1 | 56* | 3
O=C(Nc1cccc(O)c1)C(=O)Nc1ccccn1 | 2 | 0 | 3 | 68* | 4
COc1cc(NC(=S)Nc2cccc(Cl)c2Cl)c(OC)cc1Cl | 29* | -3 | -1 | 3 | 11
COc1ccc(C(C[N+](=O)[O-])C2(c3ccc(OC)c(OC)c3)C(=O)c3ccccc3C2=O)cc1 (stereo not drawn) | 35* | nt | nt | nt | 39
COc1ccc(C(=O)Nc2ccccc2N2CCN(C(=O)c3ccccc3)CC2)cc1Br | 1 | -4 | 0 | 0 | 13
Nc1ncnc2[nH]c(=S)[nH]c12 | nt | -3 | 1 | -1 | 29
COc1cc(NC(=O)CCc2nnc3ccc(N4CCCC4)nn23)cc(OC)c1OC | 3 | 7 | 2 | 23* | 8
O=C(N/N=C/c1ccoc1)c1cc(O)cc(O)c1 | 17 | 5 | 10 | 28* | 17
COc1cccc(/C=C2/Sc3ccc(C(=O)NC4CC4)cc3NC2=O)c1 | nt | 3 | -4 | 1 | nt
COc1ncnc2c1NC1=C(S2)C(=NCCC(=O)O)CC(C)(C)C1 | 21 | -21 | 28* | -20 | 37
COc1ccc(Cc2c(-c3ccc(F)cc3)nc3ccc(C)cn23)c(C)c1 | nt | 4 | 4 | 21* | nt
Cn1c(SCC(=O)N/N=C/C=C\c2ccco2)nc2ccccc21 | 9 | 3 | 11 | -3 | 62*
Cn1c(N)c(-c2nc3cccnc3n2C)sc1=S | 4 | 4 | 6 | 24* | -6
Cc1cccc(Nc2nc(-c3sc(C)nc3C)cs2)c1 | 12 | 5 | -1 | 25* | 44
COc1ccc(S[C@]2(C(=O)N(C)C)CC(=O)N(c3ccc(Cl)cc3)[C@@H]2c2ccc(OC)cc2)cc1 | nt | -3 | -2 | -1 | nt
Cc1ccc(C(=O)NC2CCCCN(Cc3ccccc3C)C2=O)cc1 (stereo not drawn) | nt | 2 | -5 | 1 | nt
CCOC(=O)COc1c(C=O)cc(Br)cc1OC | 3 | 1 | 2 | 28* | 12
O=C(O)C1Nc2c(O)cccc2C2C=CCC12 (stereo not drawn) | 6 | 37* | 19 | 74* | 8
CCn1c(SC(=O)NC2CCCCC2)nnc1-c1cccs1 | 47* | -6 | 2 | -3 | 16
CC(=O)c1cc(NC(=O)c2ccccc2)c(=O)oc1C | 0 | 4 | 20 | -2 | 8
O=C(O)CSc1nc2ccccc2[nH]1 | -6 | -7 | -2 | 1 | -1
Cc1cc2oc(=O)sc2cc1NS(=O)(=O)c1cccc2cccnc12 | 26 | -1 | 54* | -1 | -12
COc1ccccc1N1CCN(C(=O)c2cc(C(C)(C)C)oc2C)CC1 | 29* | -2 | -4 | 2 | -4

Assay outcomes deposited in PubChem BioAssay by several laboratories.
